Usually inhibition stands for the change of the read-out against control, counted positive when it falls.

A number with no mark means an inactive call. Some of the results follow. Active and inactive are the calls of the source.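 The calls were made as follows, unless noted: active = mean inhibition over 43.08%, the solvent-only control mean plus 3 SD; inactive = the rest.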

This passage reports inhibition results from PubChem BioAssay.

For test [1], the target named is Nuclear receptor coactivator 3 (Homo sapiens) (UniProt Q9Y6Q9). In words: NCOA3 GAL4-fusion reporter inhibition – cell-based, luminescence, quadruplicate, confirmation (AID 588792).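 Also: 0% = DMSO treated cells and 100% = gossypol at 36 µM.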 As to conditions: HEK293 GAL4-SRC3 luciferase reporter, at 3.6 µM, hits give high values. (In general: In a reporter assay the amount or activity of a reporter protein is the signal.)
Nuclear receptor coactivator 3 (Homo sapiens), sequence (Q9Y6Q9 whole entry, looked up, the tested form may be a part): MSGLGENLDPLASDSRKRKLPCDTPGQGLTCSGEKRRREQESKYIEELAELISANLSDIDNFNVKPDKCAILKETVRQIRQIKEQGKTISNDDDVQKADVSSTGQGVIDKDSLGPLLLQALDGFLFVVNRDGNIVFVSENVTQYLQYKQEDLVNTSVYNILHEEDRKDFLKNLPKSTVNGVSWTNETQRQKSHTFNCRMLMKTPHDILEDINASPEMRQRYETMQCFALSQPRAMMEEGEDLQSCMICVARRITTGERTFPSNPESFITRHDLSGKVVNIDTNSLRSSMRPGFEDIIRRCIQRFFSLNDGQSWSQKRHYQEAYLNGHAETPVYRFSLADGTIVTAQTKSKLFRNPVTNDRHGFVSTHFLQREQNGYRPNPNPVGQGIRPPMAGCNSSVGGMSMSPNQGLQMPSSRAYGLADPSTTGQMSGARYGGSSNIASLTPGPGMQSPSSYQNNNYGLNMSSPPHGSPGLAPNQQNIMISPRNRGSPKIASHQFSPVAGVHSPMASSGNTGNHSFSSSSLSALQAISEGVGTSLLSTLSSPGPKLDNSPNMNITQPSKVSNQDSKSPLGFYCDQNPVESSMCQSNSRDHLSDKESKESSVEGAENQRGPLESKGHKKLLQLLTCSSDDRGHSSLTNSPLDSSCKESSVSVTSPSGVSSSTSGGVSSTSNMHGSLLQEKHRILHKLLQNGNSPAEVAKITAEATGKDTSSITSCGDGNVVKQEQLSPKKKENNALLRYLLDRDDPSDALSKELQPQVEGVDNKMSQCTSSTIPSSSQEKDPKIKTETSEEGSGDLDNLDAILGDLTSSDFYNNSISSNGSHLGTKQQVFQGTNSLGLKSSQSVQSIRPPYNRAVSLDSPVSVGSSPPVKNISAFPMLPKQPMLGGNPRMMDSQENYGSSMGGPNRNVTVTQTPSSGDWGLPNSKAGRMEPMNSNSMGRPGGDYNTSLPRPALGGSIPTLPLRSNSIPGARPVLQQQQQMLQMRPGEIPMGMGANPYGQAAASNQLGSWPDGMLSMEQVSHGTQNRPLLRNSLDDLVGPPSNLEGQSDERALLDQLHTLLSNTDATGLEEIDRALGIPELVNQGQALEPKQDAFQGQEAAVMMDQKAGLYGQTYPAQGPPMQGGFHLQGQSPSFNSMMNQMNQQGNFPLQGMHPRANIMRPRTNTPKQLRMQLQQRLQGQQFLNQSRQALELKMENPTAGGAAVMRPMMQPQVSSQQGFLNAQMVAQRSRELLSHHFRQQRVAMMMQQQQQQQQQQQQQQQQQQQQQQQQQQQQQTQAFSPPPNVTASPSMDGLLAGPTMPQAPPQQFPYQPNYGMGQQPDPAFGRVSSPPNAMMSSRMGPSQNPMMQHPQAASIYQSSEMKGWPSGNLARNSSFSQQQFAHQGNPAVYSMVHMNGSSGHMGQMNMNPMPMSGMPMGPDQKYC
Test [2] relates to transactivating tegument protein VP16 (Human herpesvirus 1), Gal4-VP16 luciferase reporter. In words: repression of VP16-driven luciferase reporter – cell-based, luminescence, high throughput, counter-screen for SRC3 inhibitor project (AID 588794; in the data active = inhibition above about 30%). The conditions noted are these: mammalian cells, at 3.6 µM, hits give high values.
The target of test [3] is Nuclear receptor coactivator 1 (Homo sapiens) (UniProt Q15788). In words: NCOA1 GAL4-fusion reporter inhibition – cell-based, luminescence, quadruplicate, confirmation (AID 588820;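 active = mean inhibition above 46.68%, the untreated control wells mean plus 3 SD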;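 also: 0% = DMSO wells and 100% = gossypol 36 µM treated wells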). The conditions noted are these: HEK293 GAL4-SRC1 luciferase reporter, at 3.6 µM, hits give high values.
Test [4] is described as follows: repression of VP16-driven luciferase reporter – cell-based, luminescence, high throughput, counter-screen for SRC1 inhibitor project (AID 588824; in the data active = inhibition above about 25%). The conditions noted are these: cell-based VP16 transactivation luciferase luminescence; at 3.6 µM; hits give high values.
In test [5] the test system is transactivating tegument protein VP16 (Human herpesvirus 1). Nature of the test: compounds suppressing VP16-driven luciferase signal – cell-based, luminescence, single concentration, counter-screen for SRC2 inhibitor project (AID 652007; in the data active = inhibition above about 36%). As to conditions: cell-based VP16 transactivation luciferase reporter, at 8.9 µM, hits give high values. (In general: Counterscreens check selectivity or assay interference.)

Test [6] addresses Nuclear receptor coactivator 2 (Homo sapiens) (UniProt Q15596). In words: inhibition of GAL4-SRC2 driven luciferase expression – cell-based, luminescence, HEK293, triplicate, confirmation (AID 652008;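 active = mean inhibition above 46.5%, the solvent-only control mean plus 3 SD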;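 also: 0% = DMSO-treated cells and 100% = Gossypol at 36 µM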). As to conditions: HEK293 GAL4-SRC2 luciferase reporter, at 8.9 µM, hits give high values.
Test [7] is described as follows: StAR promoter reporter inhibitors, counter-screen for LRH-1 inverse agonist project, cell-based, luminescence, high throughput (AID 651611; in the data active = inhibition above about 28%). The conditions noted are these: StAR promoter luciferase reporter counterscreen, at 3.6 µM, hits give high values.
The target of test [8] is Nuclear receptor subfamily 5 group A member 2 (Homo sapiens) (UniProt O00482). In words: NR5A2 activity suppression in reporter cells – cell-based, luminescence, confirmation (AID 651613; in the data active = inhibition above about 42%;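 also: HEK293T cells co-transfected with LRH-1 and StAR promoter luciferase reporter; 0% = vehicle wells and 100% = parental cells lacking receptor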). As to conditions: cell-based LRH-1 luciferase reporter, inverse agonism; at 3.6 µM; hits give high values.
Nuclear receptor subfamily 5 group A member 2 (Homo sapiens), sequence (O00482 whole entry, looked up): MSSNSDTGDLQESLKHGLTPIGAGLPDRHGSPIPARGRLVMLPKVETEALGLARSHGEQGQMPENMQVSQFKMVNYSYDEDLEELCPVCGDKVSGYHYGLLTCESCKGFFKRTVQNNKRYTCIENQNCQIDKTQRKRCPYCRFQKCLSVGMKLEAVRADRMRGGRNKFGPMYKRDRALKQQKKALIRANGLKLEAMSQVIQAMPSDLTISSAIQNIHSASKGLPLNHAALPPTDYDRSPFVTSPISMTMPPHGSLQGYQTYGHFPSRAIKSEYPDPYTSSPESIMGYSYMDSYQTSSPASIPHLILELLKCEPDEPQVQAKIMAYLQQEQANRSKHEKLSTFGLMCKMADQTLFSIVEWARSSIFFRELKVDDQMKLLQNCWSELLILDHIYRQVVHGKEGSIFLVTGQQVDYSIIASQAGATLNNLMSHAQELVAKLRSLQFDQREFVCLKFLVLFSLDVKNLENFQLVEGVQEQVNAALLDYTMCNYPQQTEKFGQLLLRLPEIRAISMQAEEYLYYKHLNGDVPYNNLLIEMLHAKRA
Test [9] concerns the target Steroidogenic factor 1 (Homo sapiens) (UniProt Q13285). Nature of the test: inverse agonism at SF1 nuclear receptor – cell-based, luminescence, high throughput, counter-screen for LRH-1 inverse agonist project (AID 651614; in the data active = inhibition above about 44%;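 also: cells cotransfected with StAR promoter reporter and SF1 expression vector; 0% = vehicle on cells with receptor and 100% = vehicle on cells lacking receptor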). The conditions noted are these: cell-based SF1 luciferase reporter, at 3.6 µM, hits give high values.
The nature of test [10]: compounds suppressing VP16-driven luciferase signal – cell-based, luminescence, high throughput, counter-screen for LRH-1 inverse agonist project (AID 651615; in the data active = inhibition above about 33%). As to conditions: Gal4-VP16 luciferase reporter cells, at 3.6 µM, hits give high values.
Test [11] is described as follows: reduced OD of V66 E. coli with T4 gene 2 phage – absorbance, RecBCD inhibitor project, confirmation (AID 651982;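 active = mean inhibition over triplicates exceeding the hit threshold derived in the original primary screen, cut at about 11% in these data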). As to conditions: E. coli V66 + T4 2- phage, growth OD; at 11.9 µM; hits give high values.
A short description of test [12]: bacterial growth inhibition – absorbance, high throughput, counter-screen for RecBCD inhibitor project (AID 651983; in the data active = inhibition above about 20%;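 also: E. coli strain V66 grown with compound alone and no phage infection; 0% = bacteria with DMSO vehicle only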). As to conditions: E. coli viability, absorbance (OD) growth; at 11.9 µM; hits give high values.
The nature of test [13]: reduced optical density, T4-challenged addAB+ bacteria – absorbance, E. coli V3065, T4 phage, counter-screen for RecBCD inhibitor project, confirmation (AID 651984;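 active = mean inhibition above the solvent-only control wells' mean plus 3 SD, cut at about 22% in these data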;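 also: higher means less bacterial growth from phage killing when AddAB is blocked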). The conditions noted are these: E. coli expressing H. pylori AddAB + T4 phage, OD growth; at 11.9 µM; hits give high values; gene 2 mutant T4, recBCD-deleted host.

Nuclear receptor coactivator 2 (Homo sapiens), sequence (Q15596 whole entry, looked up, the tested form may be a part): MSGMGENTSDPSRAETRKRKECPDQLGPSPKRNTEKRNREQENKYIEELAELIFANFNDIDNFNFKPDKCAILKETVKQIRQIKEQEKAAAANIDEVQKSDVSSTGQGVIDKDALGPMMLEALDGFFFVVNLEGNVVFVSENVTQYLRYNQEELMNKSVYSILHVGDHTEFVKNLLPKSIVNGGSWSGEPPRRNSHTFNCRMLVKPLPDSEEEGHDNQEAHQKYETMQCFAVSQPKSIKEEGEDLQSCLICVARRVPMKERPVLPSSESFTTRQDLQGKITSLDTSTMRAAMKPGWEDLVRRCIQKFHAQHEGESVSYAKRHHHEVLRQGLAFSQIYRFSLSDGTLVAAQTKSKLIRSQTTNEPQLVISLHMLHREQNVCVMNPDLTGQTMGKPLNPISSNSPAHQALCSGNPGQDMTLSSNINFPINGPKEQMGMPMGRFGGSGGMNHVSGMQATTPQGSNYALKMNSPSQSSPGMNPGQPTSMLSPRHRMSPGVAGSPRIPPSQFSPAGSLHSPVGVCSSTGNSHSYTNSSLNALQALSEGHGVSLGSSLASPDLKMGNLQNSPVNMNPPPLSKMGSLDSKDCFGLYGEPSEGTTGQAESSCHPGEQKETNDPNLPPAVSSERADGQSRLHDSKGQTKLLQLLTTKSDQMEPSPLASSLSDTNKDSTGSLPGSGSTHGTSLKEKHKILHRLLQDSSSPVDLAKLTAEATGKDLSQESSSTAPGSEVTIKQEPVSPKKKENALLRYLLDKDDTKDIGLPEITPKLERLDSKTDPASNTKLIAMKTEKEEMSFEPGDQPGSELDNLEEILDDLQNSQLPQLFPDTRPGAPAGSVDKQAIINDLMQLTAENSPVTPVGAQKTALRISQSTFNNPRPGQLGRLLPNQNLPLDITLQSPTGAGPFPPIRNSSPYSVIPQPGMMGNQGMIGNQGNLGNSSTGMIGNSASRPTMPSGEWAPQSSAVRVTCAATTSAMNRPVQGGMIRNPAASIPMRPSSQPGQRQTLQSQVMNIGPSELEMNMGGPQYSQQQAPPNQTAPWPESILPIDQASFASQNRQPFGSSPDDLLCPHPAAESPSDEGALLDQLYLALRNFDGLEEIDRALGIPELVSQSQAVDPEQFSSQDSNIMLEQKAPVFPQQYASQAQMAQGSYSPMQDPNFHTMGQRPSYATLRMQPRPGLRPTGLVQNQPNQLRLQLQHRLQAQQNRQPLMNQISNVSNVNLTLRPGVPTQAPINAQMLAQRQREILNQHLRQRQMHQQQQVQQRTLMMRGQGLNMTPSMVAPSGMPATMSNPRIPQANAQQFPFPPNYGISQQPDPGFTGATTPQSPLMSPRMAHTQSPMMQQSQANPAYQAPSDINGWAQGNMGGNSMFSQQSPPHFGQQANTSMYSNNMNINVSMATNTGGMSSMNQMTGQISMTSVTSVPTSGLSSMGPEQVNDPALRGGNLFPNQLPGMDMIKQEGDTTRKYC
Steroidogenic factor 1 (Homo sapiens), sequence (Q13285 whole entry, looked up, the tested form may be a part): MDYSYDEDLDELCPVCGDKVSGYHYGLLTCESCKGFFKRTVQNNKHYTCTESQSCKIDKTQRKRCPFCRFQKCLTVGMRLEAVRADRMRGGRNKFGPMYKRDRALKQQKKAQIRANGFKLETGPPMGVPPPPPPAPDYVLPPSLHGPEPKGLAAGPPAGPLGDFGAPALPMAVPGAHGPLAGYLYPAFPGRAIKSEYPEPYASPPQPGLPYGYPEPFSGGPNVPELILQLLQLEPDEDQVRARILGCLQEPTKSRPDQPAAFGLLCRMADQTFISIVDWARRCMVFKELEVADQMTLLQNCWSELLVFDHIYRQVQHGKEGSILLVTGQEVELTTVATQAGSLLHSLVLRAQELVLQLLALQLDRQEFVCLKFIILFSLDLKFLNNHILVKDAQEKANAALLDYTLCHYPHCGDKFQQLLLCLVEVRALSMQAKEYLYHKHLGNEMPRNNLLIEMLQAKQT

On to `CCCN(CC(=O)Nc1ccccc1C)C(=O)CCl`, for which the inhibition in test [1] is 74.9% (active); in test [2], 48.1% (active); in test [3] it was 48.8% (active); in test [4], 53.4% (active); in test [5] it was 65.6% (active); in [6] it was 75.8% (active).
Take `CCOC(=O)c1cccc2c1-c1ccccc1/C2=N/O`: the inhibition is 39.8% in [1]; 23.7% in [2]; 46.5% in [3]; 23.2% in test [4]; -10.8% in test [5]; 24.9% in test [6].
Take `COc1cc2cc(C(=O)Nc3ccc4c(c3)OCCO4)[nH]c2cc1OC`: the inhibition in test [1] is 27.4%; in test [2], -26.5%; in test [3] it was -2.55%; in [4], -48.8%; in test [7] it was -32.3%; in test [8], -49.1%. Besides, the inhibition in [9] was -20.5%; in test [10], -35.9%; in test [5], -41.9%; in test [6], 38.2%.
Regarding `COc1ccc(Cc2nnc(N/N=C/c3ccccc3O)[nH]c2=O)cc1OC`, the inhibition in test [1] is 84.5% (active); in [2], 77% (active); in [3], 76.7% (active); in test [4], 82.6% (active); in test [5] it was 21.2%; in [6], 38.8%.
Regarding `Cn1nc(C(F)(F)F)c(C#N)c1N1CCN(c2ccc(F)cc2)CC1`, the inhibition in test [1] is 36.7%; in test [2], 31.8% (active); in test [3] it was 36.7%; in test [4], 25.1%; in [5], -6.8%; in test [6], 48.8% (active).
For `CC1=C(C(=O)OCc2ccc3c(c2)OCO3)C(c2cccc([N+](=O)[O-])c2)NC(=O)N1` (configuration not stated), the inhibition is 64.6% (active) in test [1]; 42.2% (active) in [2]; 65.7% (active) in [3]; 37.3% (active) in [4]; -0.72% in test [5]; 51.9% (active) in test [6].
As for `C[C@H]1O[C@@H](O[C@H]2[C@@H](O)C[C@H](O[C@H]3[C@@H](O)C[C@H](O[C@H]4CC[C@@]5(C)[C@H](CC[C@@H]6[C@@H]5C[C@@H](O)[C@]5(C)[C@@H](C7=CC(=O)OC7)CC[C@]65O)C4)O[C@@H]3C)O[C@@H]2C)C[C@H](O)[C@@H]1O`, the inhibition in [1] was 96.8% (active); in [2], 88.6% (active); in test [3], 80.6% (active); in test [4], 87.5% (active); in test [8], 110% (active); in test [9], 97.7% (active). In addition, the inhibition in test [5] is 70.2% (active); in [6], 55.2% (active).
For the compound `CCN(CC)c1ccc(/C=N/Nc2nc(C)cc(=O)[nH]2)c(O)c1`, the inhibition in test [1] was 87.7% (active); in test [2], 78.7% (active); in test [3], 67.1% (active); in [4], 74.3% (active); in test [5] it was -39.4%; in test [6], 29.6%.
`COc1cc([C@@H]2c3cc4c(cc3[C@@H](O[C@@H]3O[C@@H]5CO[C@@H](C)O[C@H]5[C@H](O)[C@H]3O)[C@H]3COC(=O)[C@H]23)OCO4)cc(OC)c1O`: the inhibition is 64.4% (active) in test [1]; 8.66% in test [2]; 62.5% (active) in [3]; 6.22% in test [4]; 69.3% (active) in [8]; 44.6% (active) in test [9].
In the case of `NCC(=O)Nc1ccc(Cl)cc1C(=O)c1ccc[nH]1`, the inhibition is 66.1% (active) in test [1]; 45.8% (active) in [2]; 47% (active) in test [3]; 39.9% (active) in test [4]; 49.4% (active) in test [7]; 55.3% (active) in test [8]. In addition, the inhibition in [9] was 62.3% (active); in test [10], 39.2% (active); in [5], 21.2%; in test [6], 43.5%.
`Cc1cc(Sc2nnc(/N=C/N(C)C)s2)c2ccccc2n1`: the inhibition in test [1] was 9.12%; in test [2], 40.5% (active); in test [3], 2.4%; in test [4], 33.8% (active); in test [5], -8.53%; in test [6] it was 24.6%.
Regarding `CNc1ncnc(Sc2nc(N)nc3nc[nH]c23)c1[N+](=O)[O-]`, the inhibition in [1] is 47.1% (active); in test [2], 20.2%; in [3], 26.8%; in [4], 14.4%; in [8], 52.6% (active); in test [9], 25.1%.
As for `CCn1c(Oc2ccc(F)cc2)nc2c1c(=O)n(C)c(=O)n2C`, the inhibition is 33.6% in test [1]; 29.8% (active) in [2]; 39.9% in test [3]; 23.5% in [4]; 2.83% in [5]; 30.9% in test [6].
As for `Cc1c(CC(=O)NCCCC(=O)O)c(=O)oc2cc3c(cc12)CCC(C)(C)O3`, the inhibition in [1] was 35.8%; in test [2], 17.2%; in [3] it was 15.6%; in [4] it was 15.5%; in test [5] it was 58.8% (active); in [6], 60.9% (active).
With `O=C1NC(=S)N/C1=C/c1cccnc1`, the inhibition in test [1] is 39.1%; in test [2], 32% (active); in [3], 44.9%; in test [4] it was 31.8% (active); in [5], -3.45%; in test [6], 43.8%.
Consider `Cc1ccc(/C=N/NC(=O)C2=NNC(c3ccccc3)(c3ccccc3)C2)c(O)c1`, for which the inhibition in [1] was 71.4% (active); in [2] it was 57.5% (active); in [3], 45.4%; in test [4], 51.8% (active); in test [11] it was 3.86%; in test [12], 5.88%. In addition, in test [13], the inhibition was 5.05%.
